# The sample as a whole holds a higher share of hits than the screen did.
# NOMO-1 viab: STK33 inhibitor candidate reducing NOMO-1 cell viability | AID 2330 | 37,000 compounds, 7.5% hits | inhibition, % (test concentration not listed) | NOMO-1 AML viability, CellTiter-Glo luminescence, 72 h; in the data active means inhibition above about 80%
# STK33 kin inh: human STK33 kinase inhibition; ADP-Glo luminescence, MBP substrate; inhibition, % at 12.5 µM; 27,000 compounds, 0.44% hits; AID 2322; in the data active means inhibition above about 20%
# Target sequence (Q9BYT3 whole entry, looked up): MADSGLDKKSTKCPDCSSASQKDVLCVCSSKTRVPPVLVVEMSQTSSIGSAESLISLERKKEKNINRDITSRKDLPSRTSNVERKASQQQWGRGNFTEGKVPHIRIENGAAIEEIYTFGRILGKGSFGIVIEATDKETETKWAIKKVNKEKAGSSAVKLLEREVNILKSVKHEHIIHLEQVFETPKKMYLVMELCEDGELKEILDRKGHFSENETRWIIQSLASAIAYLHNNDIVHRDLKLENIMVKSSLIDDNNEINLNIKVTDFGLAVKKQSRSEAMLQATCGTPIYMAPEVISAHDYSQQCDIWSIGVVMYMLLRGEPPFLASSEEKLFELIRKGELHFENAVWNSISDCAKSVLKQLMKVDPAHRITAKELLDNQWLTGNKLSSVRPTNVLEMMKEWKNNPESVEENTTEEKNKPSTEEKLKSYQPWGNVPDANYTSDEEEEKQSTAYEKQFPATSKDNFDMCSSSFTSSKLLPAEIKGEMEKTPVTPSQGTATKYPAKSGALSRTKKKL
# PD-1 reversal: activators reversing PD-1 mediated T-cell inhibition; primary human CD4 T cells, PD-L1 beads, CellTiter-Glo 96 h; activation, % (concentration not given with the values); 29,000 tested, under 10 active; AID 2316; call rule not given here;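 further: 0% = median vehicle wells and 100% = positive control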
# * = called active by the depositor; / = no result given.
SMILES,NOMO-1 viab,STK33 kin inh,PD-1 reversal
O=C(COc1ccc(S(=O)(=O)N2CCCC2)cc1Cl)Nc1ccccc1F,13.4,0.0,/
C[C@H](CO)N1C[C@H](C)[C@H](CN(C)S(=O)(=O)c2ccc(Cl)cc2)Oc2ccc(NC(=O)Nc3ccc4c(c3)OCO4)cc2CC1=O,125.7*,1.5,-1.8
CN(CC(O)Cn1c2ccccc2c2ccccc21)S(C)(=O)=O (centres undefined),-19.4,0.4,/
C[C@H]1CN([C@@H](C)CO)C(=O)c2cccc(NC(=O)c3nc4ccccc4s3)c2O[C@H]1CN(C)Cc1ccccc1,39.7,/,-0.4
COc1ccc(C(=O)NC(c2ccccc2)c2ccccc2)cc1,32.0,0.5,-0.6
C[C@@H]1CN([C@H](C)CO)C(=O)c2cccc(NC(=O)c3ccc(-c4nccs4)cc3)c2O[C@@H]1CN(C)Cc1ccc(C(F)(F)F)cc1,14.2,/,-2.9
CSC(=Nc1c(C)cccc1C)N(C)C,-7.2,/,-0.6
Cc1ccc(S(=O)(=O)Nc2ccc3c(c2)CC(=O)N([C@H](C)CO)C[C@H](C)[C@H](CN(C)Cc2ccccc2)O3)cc1,98.1*,-2.5,2.8
COc1ccccc1NC(=O)/C=C\c1ccco1,107.2*,2.7,-19.4
COc1cc(-c2nnc(SCC(=O)c3ccccc3)n2-c2ccccc2)cc(OC)c1OC,42.1,3.5,-1.0
COc1ccc(S(=O)(=O)N(C)C[C@@H]2Oc3ccc(NC(=O)Nc4ccc(C(F)(F)F)cc4)cc3CC(=O)N([C@H](C)CO)C[C@@H]2C)cc1,114.7*,-3.3,-1.8
O=C(C1c2ccccc2Oc2ccccc21)N1CCCc2ccccc21,50.7,/,0.9
COC(=O)COc1cccc(NC(=O)c2ccc(NC(=O)c3ccco3)cc2)c1,109.8*,3.5,-4.8
C[C@@H]1CN([C@@H](C)CO)C(=O)c2cccc(NC(=O)Nc3ccc4c(c3)OCO4)c2O[C@H]1CN(C)Cc1ccc(Oc2ccccc2)cc1,95.3*,/,-0.4
CCCc1c(Cc2c(F)cccc2Cl)c(=O)oc2cc(O)ccc12,120.5*,/,-4.0
COC(=O)CN(c1cc([N+](=O)[O-])ccc1C)S(C)(=O)=O,/,-2.8,/
Cc1ccc(C(O)(COC(=O)C(C)C)COC(=O)C(C)C)c(O)c1,117.5*,-6.8,-12.2
C[C@@H]1CN([C@@H](C)CO)C(=O)c2cc(NC(=O)Nc3ccccc3)ccc2O[C@@H]1CN(C)Cc1ccc(Oc2ccccc2)cc1,116.5*,-0.7,-2.0
C=CCn1c(SCC(=O)c2ccc(CC)cc2)nnc1-c1cccc(OC)c1,0.2,/,0.5
C=C1C(=O)O[C@@H]2C[C@H](C)C3C[C@H](O)[C@H](O)[C@@]3(C)C[C@H]12 (some centres undefined),/,-3.7,/
CCCN1C(=O)C(O)(CC(=O)c2ccc(OC)c([N+](=O)[O-])c2)c2cc(Br)ccc21 (centres undefined),112.9*,-1.0,-12.4
CCOC(=O)CC(Sc1ccccc1N)c1cc(OC)c(OC)c(OC)c1 (centres undefined),-13.0,/,-0.5
C[C@@H]1CN([C@@H](C)CO)C(=O)c2cc(NC(=O)Nc3cccc4ccccc34)ccc2O[C@H]1CN(C)Cc1ccccc1,3.5,/,0.0
CC(C)=CCC[C@@](C)(O)[C@H]1CC[C@]2(C)C1CC(O)C1[C@]3(C)C(CC[C@]12C)C(C)(C)[C@@H](O)C[C@H]3O (some centres undefined),58.7,-5.5,0.0
COC(=O)c1ccccc1NC(=O)c1ccc(N(C)S(=O)(=O)c2ccc(OC)c(OC)c2)cc1,5.9,-0.3,-1.5
